Data taken from the supplement of paper PMC4022240.
± gives the standard deviation.

Experiments:
Test in all cases: peptide microarray binding signal (635 nm), min-max normalized on array (fraction of array maximum); higher = stronger binding
[1] = biological target: T1, HaloTag-ATRX ADD domain (163-292)
T1 chain: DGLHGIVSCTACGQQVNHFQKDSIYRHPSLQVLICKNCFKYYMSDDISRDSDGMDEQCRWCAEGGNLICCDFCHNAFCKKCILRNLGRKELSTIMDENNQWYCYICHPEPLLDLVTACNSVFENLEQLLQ
How it was run: (§1)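 For each library, binding signal was taken as the triplicate-spot mean intensity and then min-max scaled. Spots of histone 13-mer peptide–cellulose conjugates on nitrocellulose, printed in triplicate with a Cy3 tracer, were probed for 1 h at 4°C with either biotin-labelled HaloTag reader fusions (10 nM to 1 μM) and streptavidin-Alexa Fluor 647 or rabbit histone antibodies (1:10,000 to 1:2,000) and anti-rabbit Alexa 647. Readout at 635 nm came from an Axon GenePix 4000B.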

[2] = biological target: HaloTag-ING2 PHD (mouse Ing2 200-280)
How it was run: as §1

[3] = biological target: anti-H3K4me3 antibody ab8580
How it was run: as §1

[4] = biological target: anti-H3K9me3 antibody ab8898
How it was run: as §1

[5] = peptide region: H4 38-50, peptide modifications: H4K44me3 H4R45me1, binder concentration: 1:2,000 dilution
[6] = peptide region: H4 38-50, peptide modifications: H4K44me3 H4R45me1, binder concentration: 1:10,000 dilution
[7] = peptide region: H4 38-50, peptide modifications: H4K44me2 H4R45cit, binder concentration: 1:2,000 dilution
[8] = peptide region: H4 38-50, peptide modifications: H4K44me2 H4R45cit, binder concentration: 1:10,000 dilution
[9] = peptide region: H4 53-65, peptide modifications: H4K59me1, binder concentration: 1:2,000 dilution
[10] = peptide region: H4 53-65, peptide modifications: H4K59me1, binder concentration: 1:10,000 dilution
[11] = peptide region: H4 53-65, peptide modifications: H4K59ac, binder concentration: 1:2,000 dilution
[12] = peptide region: H4 53-65, peptide modifications: H4K59ac, binder concentration: 1:10,000 dilution
[13] = peptide region: H4 38-50, peptide modifications: H4R45cit, binder concentration: 1:2,000 dilution
[14] = peptide region: H4 38-50, peptide modifications: H4R45cit, binder concentration: 1:10,000 dilution

ARRGGVKRISGLI [H4 38-50 A R R G G V Kme3 Rme I S G L I]
peptide microarray binding signal ([1]; peptide region: H4 38-50, peptide modifications: H4K44me3 H4R45me1, binder concentration: 50 nM): 0.002821 ± 2.4e-05 | peptide microarray binding signal ([1]; peptide region: H4 38-50, peptide modifications: H4K44me3 H4R45me1, binder concentration: 500 nM): 0.00524 ± 8.9e-05 | peptide microarray binding signal ([2]; peptide region: H4 38-50, peptide modifications: H4K44me3 H4R45me1, binder concentration: 10 nM): 0.0104 ± 0.0012 | peptide microarray binding signal ([2]; peptide region: H4 38-50, peptide modifications: H4K44me3 H4R45me1, binder concentration: 100 nM): 0.0257 ± 0.006 | peptide microarray binding signal [3, 5]: 0.00143 ± 5.5e-05 | peptide microarray binding signal [3, 6]: 0.001655 ± 1.6e-05 | peptide microarray binding signal [4, 5]: 0.000951 | peptide microarray binding signal [4, 6]: 0.000865 ± 9e-06

ARRGGVKRISGLI [H4 38-50 A R R G G V Kme2 Rcit I S G L I]
peptide microarray binding signal ([1]; peptide region: H4 38-50, peptide modifications: H4K44me2 H4R45cit, binder concentration: 50 nM): 0.00389 ± 6.7e-05 | peptide microarray binding signal ([1]; peptide region: H4 38-50, peptide modifications: H4K44me2 H4R45cit, binder concentration: 500 nM): 0.00743 | peptide microarray binding signal ([2]; peptide region: H4 38-50, peptide modifications: H4K44me2 H4R45cit, binder concentration: 10 nM): 0.007102 ± 3.2e-05 | peptide microarray binding signal ([2]; peptide region: H4 38-50, peptide modifications: H4K44me2 H4R45cit, binder concentration: 100 nM): 0.0109 ± 0.00033 | peptide microarray binding signal [3, 7]: 0.00136 ± 0.00012 | peptide microarray binding signal [3, 8]: 0.00177 ± 2.9e-05 | peptide microarray binding signal [4, 7]: 0.00104 ± 2.9e-05 | peptide microarray binding signal [4, 8]: 0.0011 ± 2.9e-05

ETRGVLKVFLENV [H4 53-65 E T R G V L Kme V F L E N V]
peptide microarray binding signal ([1]; peptide region: H4 53-65, peptide modifications: H4K59me1, binder concentration: 50 nM): 0.00605 ± 0.00068 | peptide microarray binding signal ([1]; peptide region: H4 53-65, peptide modifications: H4K59me1, binder concentration: 500 nM): 0.00795 ± 0.00042 | peptide microarray binding signal ([2]; peptide region: H4 53-65, peptide modifications: H4K59me1, binder concentration: 10 nM): 0.00847 ± 0.001 | peptide microarray binding signal ([2]; peptide region: H4 53-65, peptide modifications: H4K59me1, binder concentration: 100 nM): 0.0164 ± 0.0049 | peptide microarray binding signal [3, 9]: 0.00213 ± 0.00025 | peptide microarray binding signal [3, 10]: 0.00314 ± 0.00021 | peptide microarray binding signal [4, 9]: 0.00166 ± 0.00016 | peptide microarray binding signal [4, 10]: 0.00231 ± 8.4e-05

ETRGVLKVFLENV [H4 53-65 E T R G V L Kac V F L E N V]
peptide microarray binding signal ([1]; peptide region: H4 53-65, peptide modifications: H4K59ac, binder concentration: 50 nM): 0.00241 ± 3.2e-05 | peptide microarray binding signal ([1]; peptide region: H4 53-65, peptide modifications: H4K59ac, binder concentration: 500 nM): 0.00333 ± 0.00022 | peptide microarray binding signal ([2]; peptide region: H4 53-65, peptide modifications: H4K59ac, binder concentration: 10 nM): 0.00997 ± 0.0024 | peptide microarray binding signal ([2]; peptide region: H4 53-65, peptide modifications: H4K59ac, binder concentration: 100 nM): 0.00425 ± 0.00013 | peptide microarray binding signal [3, 11]: 0.00104 ± 4.9e-05 | peptide microarray binding signal [3, 12]: 0.00143 ± 4.8e-05 | peptide microarray binding signal [4, 11]: 0.000529 ± 1.3e-05 | peptide microarray binding signal [4, 12]: 0.00104 ± 2.1e-05

ARRGGVKRISGLI [H4 38-50 A R R G G V K Rcit I S G L I]
peptide microarray binding signal ([1]; peptide region: H4 38-50, peptide modifications: H4R45cit, binder concentration: 50 nM): 0.00395 ± 6.8e-05 | peptide microarray binding signal ([1]; peptide region: H4 38-50, peptide modifications: H4R45cit, binder concentration: 500 nM): 0.00619 ± 7.4e-05 | peptide microarray binding signal ([2]; peptide region: H4 38-50, peptide modifications: H4R45cit, binder concentration: 10 nM): 0.00561 ± 4.7e-05 | peptide microarray binding signal ([2]; peptide region: H4 38-50, peptide modifications: H4R45cit, binder concentration: 100 nM): 0.0163 ± 0.003 | peptide microarray binding signal [3, 13]: 0.012 ± 0.0055 | peptide microarray binding signal [3, 14]: 0.00976 ± 0.00034 | peptide microarray binding signal [4, 13]: 0.00521 ± 0.00036 | peptide microarray binding signal [4, 14]: 0.00271 ± 7.1e-05
